{
  "source": "PubChem BioAssay AID504329",
  "about": "(Southern Research Specialized Biocontainment Screening …, 2011)",
  "note": "Among all 340,000 compounds or so, about 1,000 (0.29%) were called active. Rule as the data show it: inconclusive = inhibition above about 27% without an active follow-up result; inactive = below that. A selection follows. Measured potencies and affinities stand elsewhere.",
  "data": [
    {"assay": "H1N1 influenza NS1A inhibitors, functional cell based assay (AID 504329)", "details": "percent inhibition, at 12.5 µM, stronger effect = higher value", "values": [
      {"smiles": "Cc1ccc(S(=O)(=O)NCc2ccccc2)cc1C(=O)N1CCN(S(=O)(=O)c2ccccc2)CC1", "inhibition": "-12.2% (inactive)"},
      {"smiles": "COC(=O)C1SCCN1S(=O)(=O)c1ccc(Cl)cc1", "note": "(stereo not drawn)", "inhibition": "-20.7% (inactive)"},
      {"smiles": "CN(C)c1nc(OCC(=O)NC(C)(C)C)nc(N(C)C)n1", "inhibition": "-0.43% (inactive)"},
      {"smiles": "O=C(c1ccc(Br)c(S(=O)(=O)N2CCOCC2)c1)N1CCN(C/C=C/c2ccccc2)CC1", "inhibition": "-13% (inactive)"},
      {"smiles": "CC1(c2ccc3c(c2)OCCO3)NC(=O)N(CC(=O)Nc2ccccc2SCC#N)C1=O", "note": "(stereo not drawn)", "inhibition": "-12.2% (inactive)"},
      {"smiles": "Oc1ccc(N=Nc2ccc3c(c2)OCCO3)c(O)c1", "inhibition": "12.8% (inactive)"},
      {"smiles": "Oc1ccc(N=Nc2ccc(Br)cc2)c(O)c1", "inhibition": "-16.2% (inactive)"},
      {"smiles": "O=S(=O)(c1cc(O)ccc1O)c1cccc2c(S(=O)(=O)c3cc(O)ccc3O)cccc12", "inhibition": "12.4% (inactive)"},
      {"smiles": "O=S(=O)(O)c1cc(O)ccc1O", "inhibition": "1.1% (inactive)"},
      {"smiles": "CC(OC(=O)c1ncc(Cl)c(Cl)c1Cl)C(=O)NC1CCCCC1C", "note": "(stereo not drawn)", "inhibition": "-15.4% (inactive)"},
      {"smiles": "CN1C=C/C(=C\\c2cc[n+](C)c3ccccc23)c2ccccc21", "inhibition": "1.31% (inactive)"},
      {"smiles": "COc1ccc(/C=C/c2ccc3ccccc3[n+]2C)cc1OC", "inhibition": "-10.2% (inactive)"},
      {"smiles": "CC(C)CCC(C)NC(=O)Cc1ccc(S(=O)(=O)N2CCOCC2)s1", "note": "(stereo not drawn)", "inhibition": "-3.75% (inactive)"},
      {"smiles": "C/C(=N\\NC(=O)C1COc2ccccc2O1)c1cccs1", "note": "(stereo not drawn)", "inhibition": "-4.26% (inactive)"},
      {"smiles": "C/C(=N\\NC(=O)C1COc2ccccc2O1)c1ccc(C)o1", "note": "(stereo not drawn)", "inhibition": "7.81% (inactive)"},
      {"smiles": "O=C(Nc1nc(-c2ccccc2)cs1)c1ccco1", "inhibition": "1.53% (inactive)"},
      {"smiles": "O=C(Nc1nc(-c2ccccn2)cs1)c1cccc(-n2cnnn2)c1", "inhibition": "-28.6% (inactive)"},
      {"smiles": "O=C(Nc1nc(-c2ccncc2)cs1)c1ccco1", "inhibition": "21.8% (inactive)"},
      {"smiles": "CC(=O)Nc1ccc(C(=O)Nc2nc(-c3cccnc3)cs2)cc1", "inhibition": "4.3% (inactive)"},
      {"smiles": "O=C(Nc1nc(-c2ccccn2)cs1)c1ccc(Cl)s1", "inhibition": "12.2% (inactive)"},
      {"smiles": "O=C(Nc1nc(-c2ccccn2)cs1)c1ccc2c(c1)OCCO2", "inhibition": "4.21% (inactive)"},
      {"smiles": "O=C(Nc1nc2c(F)cccc2s1)C1CC1", "inhibition": "-11.6% (inactive)"},
      {"smiles": "O=C(CN1CCCCC1)Nc1ccc(F)c(Cl)c1", "inhibition": "6.14% (inactive)"},
      {"smiles": "CC(=O)N1N=C(c2ccc(C)cc2)CC1c1ccc2c(c1)OCO2", "note": "(stereo not drawn)", "inhibition": "-19.2% (inactive)"},
      {"smiles": "Cc1n[nH]c(C)c1CCN(C)Cc1cn(C)nc1-c1ccccc1F", "inhibition": "-2.31% (inactive)"},
      {"smiles": "CCOC(=O)C(CC)n1cnc2c(nnn2-c2ccccc2)c1=O", "note": "(stereo not drawn)", "inhibition": "4.43% (inactive)"},
      {"smiles": "CC(C)C[C@@H](CNCC(=O)[C@H](Cc1ccccc1)NC(=O)c1[nH]cnc1C(=O)N[C@@H](C)CN)NC(=O)c1nc[nH]c1C(=O)N[C@@H](C)C(=O)O", "inhibition": "-9.76% (inactive)"},
      {"smiles": "O=C(NCc1cccs1)Nc1cc(Cl)ccc1Cl", "inhibition": "-3.84% (inactive)"},
      {"smiles": "Cc1csc(NC(=O)C2CC(=O)N(c3ccc4c(c3)OCCO4)C2)n1", "note": "(stereo not drawn)", "inhibition": "-10.8% (inactive)"},
      {"smiles": "Cc1ccnc2nc(C(=O)Nc3nc4ccccc4s3)nn12", "inhibition": "-12.1% (inactive)"},
      {"smiles": "COc1ccc(-c2csc(NC(=O)C3CC(=O)N(c4ccc5c(c4)OCCO5)C3)n2)cc1", "note": "(stereo not drawn)", "inhibition": "-0.66% (inactive)"},
      {"smiles": "O=C(Nc1nc(-c2ccccc2)cs1)C1COc2ccccc2O1", "note": "(stereo not drawn)", "inhibition": "3.59% (inactive)"},
      {"smiles": "C[C@H](NC(=O)c1ccco1)C(=O)Nc1nc(-c2ccccn2)cs1", "inhibition": "21.6% (inactive)"},
      {"smiles": "Cc1csc(NC(=O)C2COc3ccccc3O2)n1", "note": "(stereo not drawn)", "inhibition": "3.59% (inactive)"},
      {"smiles": "CC(NC(=O)c1ccco1)C(=O)Nc1nccs1", "note": "(stereo not drawn)", "inhibition": "-3.4% (inactive)"},
      {"smiles": "Cc1csc(NC(=O)c2nc3nccc(C)n3n2)n1", "inhibition": "11.3% (inactive)"},
      {"smiles": "Cc1ccc(NCC(=O)N/N=C/c2ccncc2)cc1", "inhibition": "-3.31% (inactive)"},
      {"smiles": "COc1ccc(Cc2noc(CN(C)CC(O)c3ccccc3)n2)cc1OC", "note": "(stereo not drawn)", "inhibition": "-6.23% (inactive)"},
      {"smiles": "CC(C)Cc1nnc(NC(=O)c2ccncc2)s1", "inhibition": "7% (inactive)"},
      {"smiles": "C[C@H](CO)N1C[C@H](C)[C@@H](CN(C)S(=O)(=O)c2cccs2)Oc2ccc(NC(=O)Cc3ccccc3)cc2C1=O", "inhibition": "-1.59% (inactive)"},
      {"smiles": "O=C(CN1C(=O)NC2(CCOc3ccccc32)C1=O)Nc1cccc(Cl)c1", "note": "(stereo not drawn)", "inhibition": "3.28% (inactive)"},
      {"smiles": "CC(=O)CC(=O)Nc1ccn(-c2ccccc2)n1", "inhibition": "10.6% (inactive)"},
      {"smiles": "O=C(CNC(=O)c1ccco1)NCC(=O)OCC(=O)c1ccc(Cl)c([N+](=O)[O-])c1", "inhibition": "6.1% (inactive)"},
      {"smiles": "O=C1OC(c2ccc(F)cc2)=N/C1=C\\C=C/c1ccccc1", "inhibition": "-22.8% (inactive)"},
      {"smiles": "CC(C)(C)NC(=S)NC(=O)C12CCC3CC(CC(C3)C1)C2", "inhibition": "0.27% (inactive)"},
      {"smiles": "CCOc1ncccc1C(=O)Nc1ccccc1N1CCOCC1", "inhibition": "-4.05% (inactive)"},
      {"smiles": "Cc1ccc(C(=O)Nc2nc(-c3ccccn3)cs2)s1", "inhibition": "18.4% (inactive)"},
      {"smiles": "CC(Oc1ccccc1)C(=O)Nc1nc(-c2ccccn2)cs1", "note": "(stereo not drawn)", "inhibition": "16.9% (inactive)"},
      {"smiles": "Cc1csc(NC(=O)c2cccn2C)n1", "inhibition": "-0.43% (inactive)"},
      {"smiles": "Cc1cccc(C(=O)NC(C(=O)Nc2nc(-c3ccccn3)cs2)C(C)C)c1", "note": "(stereo not drawn)", "inhibition": "15.6% (inactive)"},
      {"smiles": "COc1ccc(NC(=O)CSCc2cc(=O)n3nc(C4CC4)sc3n2)cc1", "inhibition": "2.59% (inactive)"},
      {"smiles": "CCCCOc1c(Cl)cc(CNC(C)(C)CO)cc1OCC", "inhibition": "-2.92% (inactive)"},
      {"smiles": "Cc1ccc(-c2nn(C)c(=O)c3ccccc23)cc1S(=O)(=O)NCCN1CCOCC1", "inhibition": "-10.6% (inactive)"},
      {"smiles": "O=C1C2CCCN2C(c2ccc(F)c(F)c2)N1c1cccc(Cl)c1", "note": "(stereo not drawn)", "inhibition": "-6.3% (inactive)"},
      {"smiles": "Cc1cc(OCc2cn3cccnc3n2)ccc1Cl", "inhibition": "6.77% (inactive)"},
      {"smiles": "CCOc1ccc2[nH]c(=O)c(CN(Cc3ccccc3OC)C(=O)c3ccccc3)cc2c1", "inhibition": "21.1% (inactive)"},
      {"smiles": "CCOc1ccc(S(=O)(=O)N2CCC(C(=O)OCc3cccc(OC)c3OC)CC2)cc1", "inhibition": "-13.5% (inactive)"},
      {"smiles": "COc1ccc(N=Nc2ccc(O)c3ncccc23)cc1", "inhibition": "2.93% (inactive)"},
      {"smiles": "COc1cccc(N=Nc2ccc(O)c3ncccc23)c1", "inhibition": "-0.21% (inactive)"},
      {"smiles": "COc1ccc(C)cc1N=Nc1ccc(O)c2ncccc12", "inhibition": "6.77% (inactive)"},
      {"smiles": "Cc1ccc(C)c(N=Nc2ccc(O)c3ncccc23)c1", "inhibition": "5.69% (inactive)"},
      {"smiles": "CCS(=O)(=O)c1ccc(OC)c(N=Nc2ccc(O)c3ncccc23)c1", "inhibition": "9.35% (inactive)"},
      {"smiles": "Cc1cccc(N=Nc2ccc(O)c3ncccc23)c1", "inhibition": "0.95% (inactive)"}
    ]}
  ]
}
